Source: PubChem
This is a sample that favours compounds with a hit; in the whole collection about 2.3% have one here.
Tau fluor counter – counter-screen for tau fibril formation inhibitors | tau K18 P301L Alexa594 fluorescence, heparin fibrillization | Potency, µM (series often up to 57.7 µM) | 280,000 compounds, 0.93% hits | AID 1463; note: nearly all actives have a fitted effect of over 55% in size
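Human K18 P301L tau (15 uM unlabeled plus 0.24 uM Alexa 594-labeled, final) in 100 mM sodium acetate pH 7 was mixed with compound and 20 uM heparin and incubated 6 hr at 37 C.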
Tau fibril ThT – tau fibrillization inhibition (ThT binding); recombinant tau K18 P301L, heparin-induced fibrillization, ThT fluorescence; Potency, µM (series often up to 57.4 µM), most hits filed as inhibitors; 270,000 compounds, 2.1% hits; AID 1460; note: nearly all actives have a fitted effect of over 55% in size
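Fibril formation assay: tau K18 P301L at 15 uM with trace Alexa 594 label, heparin inducer 20 uM, pH 7 sodium acetate buffer, 37 C for 6 hr; endpoint ThT signal.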
USP1 inh – USP1/UAF1 (human) deubiquitinase inhibition | O94782 | recombinant USP1/UAF1, Ub-Rhodamine cleavage fluorescence | Potency, µM (top dose mostly 57.1 µM), usual class: inhibitors | 390,000 compounds, 0.23% hits; note: nearly all actives have a fitted effect of over 60% in size
Target sequence (O94782 whole entry, looked up): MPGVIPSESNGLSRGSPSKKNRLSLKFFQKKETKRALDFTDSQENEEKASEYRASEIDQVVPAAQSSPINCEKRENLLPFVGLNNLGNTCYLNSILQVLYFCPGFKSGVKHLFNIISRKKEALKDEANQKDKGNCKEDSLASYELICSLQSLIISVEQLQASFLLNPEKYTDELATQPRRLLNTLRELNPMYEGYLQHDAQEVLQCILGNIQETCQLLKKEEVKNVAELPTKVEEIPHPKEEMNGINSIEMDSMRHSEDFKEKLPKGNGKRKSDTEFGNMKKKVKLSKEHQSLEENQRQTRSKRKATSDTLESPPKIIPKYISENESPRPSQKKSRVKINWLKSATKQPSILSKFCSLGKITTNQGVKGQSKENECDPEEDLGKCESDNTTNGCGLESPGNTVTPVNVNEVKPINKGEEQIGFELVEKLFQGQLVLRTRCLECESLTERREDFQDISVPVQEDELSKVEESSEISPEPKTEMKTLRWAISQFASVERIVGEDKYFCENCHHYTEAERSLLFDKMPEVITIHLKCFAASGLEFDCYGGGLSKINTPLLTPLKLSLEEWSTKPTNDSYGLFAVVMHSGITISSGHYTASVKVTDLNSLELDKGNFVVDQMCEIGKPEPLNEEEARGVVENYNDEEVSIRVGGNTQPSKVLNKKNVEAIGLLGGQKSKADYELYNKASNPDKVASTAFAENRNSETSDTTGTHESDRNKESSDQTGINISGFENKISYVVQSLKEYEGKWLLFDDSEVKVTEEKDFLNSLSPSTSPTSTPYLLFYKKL
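USP1/UAF1 complex at 1 nM was preincubated with compound for 15 min at room temperature, then Ub-Rho substrate (150nM final) was added. Fluorescence (480/540 nm) was read kinetically, 6 reads every 60 seconds.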
Coupling enz – inhibits coupling enzyme system, counter-screen for aldolase hits | coupling enzyme system counterscreen, AmpLite Red fluorescence | activity change, negative = inhibition, % at 58.2 µM, hits read low | 290,000 compounds, 0.67% hits | AID 2472; in the data active = activity change below about -30%
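Fluorescence at 525 nm excitation and 598 nm emission measured inhibition of the coupled detection system without aldolase. Compounds (at 57.5 uM final) were preincubated 10 min at room temperature with coupling enzyme reagent before a 20 min substrate/AmpLite Red step.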
Tau FP inhib – inhibitors of human tau fibril formation | P10636 | 280,000 compounds, 0.39% hits | K18 P301L tau heparin fibrillization, Alexa594 FP, 6 h | Potency, µM (titrated, usually from 57.7 µM), most hits filed as inhibitors; note: nearly all actives have a fitted effect of over 55% in size
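Steps: dispense K18 P301L tau (15 uM plus 0.24 uM Alexa 594 tracer, final) in pH 7 sodium acetate; add compound; add heparin (20 uM final); incubate 6 hr, 37 C; add ThT (30 uM final); after 1 hr ambient, read FP.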
Of the large screens only hits and unclear results are named; the others gave an inactive call; ! = not active in a repeat; [ ] = remark or other dose. Unless noted, calls come from the whole dose curve; as a rule, active = well fitted curve in the direction sought with a large enough effect; inconclusive = small, poorly fitted or top-dose-only effect, or another doubt; inactive = no such curve, though single readings can be large; an effect the other way counts as inactive or inconclusive.

Cc1ccc(C(=O)NCCSc2c[nH]c3ccccc23)cc1C	Tau fluor counter 15.8µM[quencher], Tau fibril ThT inconclusive (no result: Coupling enz)
Nc1ccc(-c2nc3ccc(-c4nc5ccc(N)cc5[nH]4)cc3[nH]2)cc1	Tau fluor counter 12.6µM[quencher], Tau fibril ThT 12.6µM (no result: USP1 inh)
O=C1Nc2ccc(Br)cc2/C1=C/C(=O)c1ccc2c(c1)OCO2	Tau fluor counter inconclusive, Tau fibril ThT 25µM
Nc1cc(N2CCCCC2)c([N+](=O)[O-])cc1Cl	none
COc1ccc(NC(=S)NNc2ccc([N+](=O)[O-])cc2S(=O)(=O)Nc2ccc(C)cc2C)cc1	Tau fluor counter 14.1µM[quencher], Tau fibril ThT 31.6µM
CCOc1ccc(C(=O)/C=C/c2cn(CN3CCN(C)CC3)c3ccccc23)cc1	Tau fluor counter 13µM[quencher], Tau fibril ThT inconclusive
C=CCNC(=S)Nc1ccc(C)c(S(=O)(=O)N2CCCCC2)c1	none
COC(=O)C1CCN(Cc2ccc(OCCCN3CCN(c4ccc([N+](=O)[O-])cc4)CC3)cc2)CC1	Tau fibril ThT 3.98µM
O=C(CCc1nc2ccccc2[nH]1)N1CCc2ccccc2C1	USP1 inh inconclusive, Coupling enz -33.8
COc1ccccc1NS(=O)(=O)c1cc([N+](=O)[O-])ccc1N/N=C/c1c(C)[nH]c2ccccc12	Tau fluor counter 6.31µM[quencher], Tau fibril ThT 3.16µM, USP1 inh 28.2µM, Tau FP inhib inconclusive
COCCCNc1oc(/C=C/c2cc(OC)c(OC)c(OC)c2)nc1C#N	Tau fluor counter inconclusive (no result: Coupling enz)
COc1ccc(C(=O)Nc2ccc3c(c2)OCCO3)cc1Br	none (no result: Tau fluor counter, Tau fibril ThT, Tau FP inhib)
Cc1cccc(NC(=S)NNc2cccc(Cl)c2)c1	none (no result: Tau fluor counter, Tau fibril ThT, Tau FP inhib)
CC(=O)OCC(NC(=O)C(C)NC(=O)OC(C)(C)C)C1OC(n2cc(F)c(=O)[nH]c2=O)C(OC(C)=O)C1OC(C)=O (configuration not stated)	none (no result: Tau fluor counter, Tau fibril ThT, USP1 inh, Tau FP inhib)
Cc1cccc(N(CC(=O)N/N=C/c2cc([N+](=O)[O-])ccc2Cl)S(C)(=O)=O)c1C	Tau fluor counter inconclusive, Coupling enz -59
CC1CC(=O)c2c(cc3c(-c4c(O)cc(O)c5c(O)c6c(cc45)OC(C)CC6=O)c(O)cc(O)c3c2O)O1 (configuration not stated)	Tau fluor counter inconclusive, Tau fibril ThT inconclusive, USP1 inh 31.6µM, Tau FP inhib inconclusive
Cc1csc(NC(=O)C(C)Oc2ccc(Cl)cc2C)n1 (configuration not stated)	none (no result: Tau fluor counter, Tau fibril ThT, Coupling enz, Tau FP inhib)
O=C1OC(c2ccccc2)=CC1=Cc1ccccc1O	none (no result: Tau fluor counter, Tau fibril ThT, Coupling enz, Tau FP inhib)
Oc1ccc(NCc2cccc(OCc3ccc(F)cc3)c2)cc1	Tau fluor counter inconclusive, Tau fibril ThT 22µM, USP1 inh inconclusive, Coupling enz -45, Tau FP inhib inconclusive
Cc1ccc(NC(=O)C(OC(=O)c2ccc(NC(N)=O)cc2)c2ccccc2)cc1Cl (configuration not stated)	Tau fluor counter inconclusive, Tau fibril ThT inconclusive, Tau FP inhib 13µM
COC(=O)c1c(Cl)c2n3ccccc3c(C)c(-c3ccccc3)c-2c1C(=O)OC	Tau fluor counter inconclusive, Tau fibril ThT 7.9µM, Tau FP inhib inconclusive
CCOc1ccc(NC(=O)N2CCN3CCCCC3C2)cc1 (configuration not stated)	none (no result: Coupling enz)
CCOc1ccc2nc(SCC(=O)Nc3ccc(F)cc3)nc(-c3ccccc3)c2c1	Tau FP inhib inconclusive (no result: Coupling enz)
Cc1ccc(-n2c(C)cc(/C=N/Nc3ccc([N+](=O)[O-])cn3)c2C)cc1	Tau fluor counter inconclusive, Tau fibril ThT 2µM
COc1cccc(CC(=O)Nc2ccc(S(=O)(=O)N3CCCCC3)cc2)c1	none (no result: Tau fluor counter, Tau fibril ThT, Coupling enz, Tau FP inhib)
Nc1ccc(N2CCN(CCCCN3C(=O)C4CCCN4C3=O)CC2)cc1 (configuration not stated)	Tau fluor counter inconclusive, Tau fibril ThT 14µM, Tau FP inhib inconclusive
O=C(Nc1cccc(-c2nc3ccccc3[nH]2)c1)c1ccco1	Tau FP inhib inconclusive
COC(=O)C1=C(O)/C(=C\c2cc(C)n(-c3ccccc3F)c2C)N=C1C	Tau fibril ThT inconclusive
O=C(N/N=C/c1cn(-c2ccccc2)nc1-c1cc2ccccc2o1)c1ccccc1Br	none
S=C(NCc1ccncc1)Nc1ccc(Cl)c(Cl)c1	Tau FP inhib inconclusive
CCCN(CCC)S(=O)(=O)c1ccc(NC(=O)c2cc(C(=O)OC)cc([N+](=O)[O-])c2)cc1	Tau fluor counter 8.9µM[quencher]
O=[N+]([O-])c1cccc(-c2nc3ccc([N+](=O)[O-])cc3[nH]2)c1	Tau fluor counter inconclusive, Tau fibril ThT inconclusive
Cc1[nH]c2ccccc2c1/C=N/Nc1nncn1N	Tau fluor counter inconclusive, Tau fibril ThT 14µM, USP1 inh inconclusive
CC(=O)N1CCC2(CCCN(C(=O)Nc3cccc(C#N)c3)C2)CC1	none (no result: Tau fluor counter, Tau fibril ThT, USP1 inh, Tau FP inhib)
CCCCN1CC(c2nc3ccccc3n2CCCCOc2ccccc2C)CC1=O (configuration not stated)	none (no result: Coupling enz)
Cc1ccc2nc3sc(C(=O)Nc4ccc(N5CCOCC5)cc4)c(N)c3cc2c1	Tau fluor counter inconclusive, Tau fibril ThT 2µM (no result: USP1 inh)
COc1ccc(/C=N/NC(=O)c2cccc([N+](=O)[O-])c2)cc1OS(=O)(=O)c1ccccc1	Tau fluor counter 14.1µM[quencher]
C/C(=N/Nc1ccccc1[N+](=O)[O-])c1ccc([N+](=O)[O-])cc1	none (no result: Tau fluor counter, Tau fibril ThT, Tau FP inhib)
CCc1cc[n+](/C(C(=S)Nc2cccc(C)c2)=C(/[O-])c2ccc(C)c([N+](=O)[O-])c2)cc1	Tau fibril ThT inconclusive
COc1cc(Br)cc(C=Nc2cccc(C(F)(F)F)c2)c1O	Tau fibril ThT 14µM
O=C1CC(c2ccccc2)=NN1c1nc(-c2ccccc2)cs1	Tau fluor counter inconclusive, Tau fibril ThT 10µM, Tau FP inhib inconclusive
COc1ccc(CNC(=O)Cn2c(=O)oc3cc(S(=O)(=O)NCc4ccccc4)ccc32)cc1	none (no result: Coupling enz)
O=C1C(Cl)=C(NCCN2CCOCC2)C(=O)c2ccccc21	USP1 inh inconclusive (no result: Tau fluor counter, Tau fibril ThT, Tau FP inhib)
COc1ccccc1-n1c(SCC(=O)NC2CCS(=O)(=O)C2)nc2cc([N+](=O)[O-])ccc21 (configuration not stated)	none
COc1ccccc1NC(=O)c1cc2cc3ccc(OC)c(Cl)c3nc2s1	none (no result: Coupling enz)
C/C(=N\Nc1ccc([N+](=O)[O-])cc1)c1ccc(O)cc1	Tau fluor counter inconclusive, Tau fibril ThT 3.2µM
Oc1cccc(C=NCc2ccccc2)c1O	Tau fluor counter inconclusive, Tau fibril ThT 7.9µM, USP1 inh inconclusive, Coupling enz -37, Tau FP inhib inconclusive
COc1ccc(CNC(=O)c2c(C)oc3c2C(=O)c2ccccc2C3=O)cc1	Tau fluor counter inconclusive, Tau fibril ThT inconclusive, USP1 inh inconclusive, Coupling enz -44.6
Cc1ccc(NS(=O)(=O)c2c(C)nc3sc(C)c(C)n3c2=O)cc1F	USP1 inh inconclusive (no result: Coupling enz)
O=C(COc1cccnc1[N+](=O)[O-])c1ccc(Cl)s1	Tau fluor counter inconclusive, Tau fibril ThT 5µM, Tau FP inhib 10µM
Cc1ccc(C)c2c1[nH]c1ccccc12	Tau fluor counter inconclusive, Tau fibril ThT inconclusive
COc1ccc(C(=O)CCC(=O)N2CCN(c3ccc([N+](=O)[O-])cc3)CC2)cc1	none (no result: Tau fluor counter, Tau fibril ThT, Tau FP inhib)
